Data from article PMC4336329 (PLoS ONE, 2015).
About 14,000 (4.5%) of roughly 310,000 compounds showed an effect of 50% or more. Effects have a minus sign here. What follows is part of a selection rich in strong results, with near analogues and random picks from the rest.

These compounds were tested against human ether-à-go-go-related gene (hERG) potassium channel (human, UniProt Q12809) (assay: primary screen, population patch clamp on CHO cells stably expressing hERG; higher = less effect of the substance).
Sequence of human ether-à-go-go-related gene (hERG) potassium channel (Q12809 whole entry, looked up): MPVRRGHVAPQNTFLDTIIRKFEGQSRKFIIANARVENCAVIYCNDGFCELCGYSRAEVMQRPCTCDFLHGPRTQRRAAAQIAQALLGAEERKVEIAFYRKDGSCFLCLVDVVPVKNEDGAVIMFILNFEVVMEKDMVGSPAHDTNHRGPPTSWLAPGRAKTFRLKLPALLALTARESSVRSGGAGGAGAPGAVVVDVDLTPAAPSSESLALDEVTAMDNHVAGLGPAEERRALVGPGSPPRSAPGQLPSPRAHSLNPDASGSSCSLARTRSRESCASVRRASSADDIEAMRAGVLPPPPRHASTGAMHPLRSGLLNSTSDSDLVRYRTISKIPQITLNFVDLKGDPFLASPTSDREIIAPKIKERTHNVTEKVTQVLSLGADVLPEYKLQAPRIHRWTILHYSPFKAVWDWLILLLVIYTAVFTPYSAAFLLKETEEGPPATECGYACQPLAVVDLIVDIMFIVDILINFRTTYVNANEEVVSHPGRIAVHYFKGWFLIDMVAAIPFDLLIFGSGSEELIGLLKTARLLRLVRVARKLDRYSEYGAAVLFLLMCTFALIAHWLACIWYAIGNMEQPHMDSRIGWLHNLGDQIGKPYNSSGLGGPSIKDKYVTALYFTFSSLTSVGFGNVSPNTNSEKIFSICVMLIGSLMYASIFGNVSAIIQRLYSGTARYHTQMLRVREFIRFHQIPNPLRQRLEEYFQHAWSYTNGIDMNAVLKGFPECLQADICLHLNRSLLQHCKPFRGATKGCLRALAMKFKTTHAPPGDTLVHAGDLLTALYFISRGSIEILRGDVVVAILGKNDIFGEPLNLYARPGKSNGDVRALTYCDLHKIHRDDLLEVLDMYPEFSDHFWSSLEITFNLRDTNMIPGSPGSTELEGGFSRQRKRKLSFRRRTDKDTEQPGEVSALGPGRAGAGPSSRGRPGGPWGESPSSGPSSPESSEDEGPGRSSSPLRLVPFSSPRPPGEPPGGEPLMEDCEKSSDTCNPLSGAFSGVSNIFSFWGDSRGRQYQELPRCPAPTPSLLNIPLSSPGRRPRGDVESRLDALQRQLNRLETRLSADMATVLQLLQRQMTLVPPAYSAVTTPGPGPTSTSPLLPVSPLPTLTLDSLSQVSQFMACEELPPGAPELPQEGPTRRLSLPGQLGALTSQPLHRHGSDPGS
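Further: peak tail current of the secondary pulse compared with the same well before compound.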

SMILES	hERG current change (%, negative = inhibition) at 10uM
C/C(=N/NC(=O)c1ccn(C)n1)c1ccncc1	13.2%
COc1ccc(Nc2nc(N)nc(CN3CCN(c4ccccn4)CC3)n2)cc1	-65.1%
CN(C)CCCNc1cc(-c2ccccc2)nc2cc(-c3cccc(F)c3)nn12	-15.9%
CCN1CCN(CCCNC(=O)CCc2nc(-c3ccc(OC)cc3)no2)CC1	-2.35%
Cc1ccc(S(=O)(=O)N2CCN(c3cc4c(cc3[N+](=O)[O-])n(C)c(=O)n4C)CC2)cc1	-4.2%
CCCCCCCSc1cc(OC)c(CCNC)cc1OC.O=C(O)/C=C\C(=O)O	-41.3%
CC(=O)Nc1ccc(OCC(=O)NCc2ccccc2)cc1	19%
Cn1cc(CN2CCCC(C(=O)Nc3ccc(-c4cccc(F)c4)cc3)C2)cn1 (centres unmarked)	-43.9%
CCCCNS(=O)(=O)c1ccc(S(=O)(=O)NCc2ccncc2)cc1	-9.06%
C=CCn1c(O)c(N=NC(=O)CNC(=O)/C=C/c2ccco2)c2ccccc21	-58.2%
Cc1ccc(C(=O)NCCc2cccs2)cc1	7.84%
COc1ccc(-c2csc3nc(C)nc(N4CCCCC4)c23)cc1OC	-7.85%
C=C(C)C1Cc2nc(N)nc(C)c2C1 (centres unmarked)	10.8%
CC1CN(Cc2ccccc2)c2nc3c(c(=O)n(CC(N)=O)c(=O)n3C)n2C1 (centres unmarked)	14.5%
c1ccc(Cc2noc(CN3CCN(Cc4ccc5c(c4)OCO5)CC3)n2)cc1	-28.1%
CCN(CC)CCN(C(=O)c1ccc2c(c1)OCCO2)c1nc2c(Cl)cccc2s1.Cl	-54.7%
COc1ccc(C(=O)N/C(=C\c2ccc(OC)c(OC)c2)C(=O)N2CCCCC2)cc1	6.11%
O=C(Nc1ccc(Cl)cc1)N(CCCN1CCOCC1)Cc1cccs1	-70.7%
CCOC(=O)c1sc(=S)n(-c2ccc(OC)cc2)c1C	-51.1%
CC(C)=NN/C(N)=N/C(=S)Nc1ccc(C)cc1	-3.24%
O=C(c1ccccc1)N1CCN(C2c3cccc4cccc(c34)C2NS(=O)(=O)c2ccccc2)CC1 (centres unmarked)	-21.9%
CCOc1ccc(C(=O)OCc2nnc(-c3cccs3)o2)cc1OC	-54.9%
CC(=O)N1CCN(c2ccc(N=Cc3c(O)n(-c4ccc(Cl)cc4)c(=O)[nH]c3=O)cc2)CC1	1.55%

SMILES	hERG current change (%, negative = inhibition) at 10uM
O=C1c2ccccc2-c2c1cccc2C(=O)N1CCCCC1	-22.3%
Cc1onc(-c2ccccc2Cl)c1C(=O)N1CCN(C(=O)c2ccco2)CC1	-16%
COc1ccc(C(CC(=O)N2CCC3(CC2)OCCO3)NS(=O)(=O)c2ccc(F)cc2)cc1 (centres unmarked)	-2.22%
NC(=O)CC1C(=O)N(c2ccc(Cl)cc2)C(=S)N1NC(=O)c1cccc(F)c1 (centres unmarked)	15.3%
COC(=O)C1=C(C)Nc2nnnn2C1c1ccccc1Cl (centres unmarked)	-2.51%
Clc1ccc(OCCCc2nc(-c3ccncc3)no2)c(Cl)c1	-0.0206%
CCN(CC(=O)NCc1ccc(F)cc1)C(=O)CN1CCN(c2ccc(OC)cc2)CC1.O=C(O)C(=O)O	-61.9%
C/C(=N/OC(=O)c1c(-c2c(Cl)cccc2Cl)noc1C)c1cnccn1	-1.72%
COc1ccc2cc(CN(CCc3ccccc3)Cc3nnnn3Cc3ccco3)c(=O)[nH]c2c1	-29.7%
Cc1nc(C(=O)Nc2ccc(F)cc2)nn1-c1ccc([N+](=O)[O-])cc1	-67.4%
C=CCn1c(=O)c2ccccc2n2c(SCC(N)=O)nnc12	2.96%
Fc1ccc2c(c1)nnn2C1CCN(Cc2ccccc2)CC1	-61.4%
O=c1[nH]c(/C=C/c2cccc3ccccc23)nc2ccccc12	36.4%
CC1CCCN(CCOc2ccc3ccccc3c2Br)C1.O=C(O)C(=O)O (centres unmarked)	-69%
CCOC(=O)/C=c1\s/c(=C\c2ccc(C(=O)OC)cc2)c(=O)n1CC(=O)Nc1ccccc1.Cl	19.5%
COc1cccc(Cn2cccc(NC(=O)Nc3cccc(C#N)c3)c2=O)c1	6.1%
COC(=O)c1ccc(CSc2ccc3nnc(-c4ccccc4)n3n2)o1	-53.5%
O=C(c1ccccc1)N1CCN(C(=O)c2ccc([N+](=O)[O-])cc2)CC1	-53.9%
O=C1C=C(O)c2cccc3cccc1c23	28.3%
Cc1ccccc1C(=O)Nc1ccnn1C1CCN(Cc2ccccn2)CC1	-33.9%
O=C(CCCCl)NC1=NN(c2ccccc2)C(=O)C1	-4.99%
O=C(CC1C(=O)NCCN1CC1CCCCC1)NCCc1ccc(F)cc1 (centres unmarked)	-51.6%
CC(C)CN(CCCNC(=O)CN1C(=O)COc2ccc(S(=O)(=O)N3CCCC3)cc21)CC(C)C	-5.33%

SMILES	hERG current change (%, negative = inhibition) at 10uM
O=[N+]([O-])c1cccn2cc(-c3ccc(Br)cc3)nc12	-2.94%
COc1ccc(N2CCN(c3nc(-c4cccs4)nc4ccccc34)CC2)cc1	14.4%
C/C(=N\NS(=O)(=O)c1cccc([N+](=O)[O-])c1)c1cc2ccccc2o1	-2.61%
CCCCN(CCCC)c1nc(-c2ccncc2)nc2ccccc12	-0.281%
O=C(c1cc(COc2cccc(C(F)(F)F)c2)on1)N1CCc2ccccc2C1	10.4%
Cc1nc(Cl)c2oc3ccccc3c2n1	9.28%
OC1(c2cccc(C(F)(F)F)c2)CCN(CCN2CCCCC2)CC1	-3.82%
Cc1cccc(OCC(=O)N2CCN(Cc3ccncc3)CC2)c1.O=C(O)C(=O)O	8.94%
Cc1nc(NCCc2ccc(S(N)(=O)=O)cc2)c2c3c(sc2n1)CCC3	8.64%
Cc1c(Cl)cccc1NC(=O)COC(=O)c1c2c(nc3ccccc13)CCN(Cc1ccccc1)C2	2.82%
Cc1nc(N)nc(N/N=C/c2c(F)cccc2Cl)n1	3.11%
O=C1CC(N2CCN(S(=O)(=O)c3ccccc3)CC2)C(=O)N1c1ccccc1 (centres unmarked)	1.87%
COc1cccc(C(=O)NC(C)c2cccc3ccccc23)c1OC (centres unmarked)	-10.4%
C=CCn1c(SCC(=O)Nc2ccc(N3CCOCC3)cc2)nnc1-c1ccco1	2.29%
C=CCc1cccc(CNc2nc3ccccc3n2CCC)c1O	5.13%
CCN(CC)CC(=O)N1CCCC(N2CCN(c3cccc(C(F)(F)F)c3)CC2)C1 (centres unmarked)	-10.5%
N#C/C(=C(/O)CN1C(=O)c2ccccc2C1=O)c1nc2ccccc2[nH]1	11.6%
O=C(NCc1ccc(F)cc1)c1cc(-c2ccncc2)nc2ccccc12	-64.7%
CCCNC(=O)c1cc(-c2ccccc2)c(N2CCCCC2)s1	14.2%
COCCC(=O)N1CCCC(C(=O)c2ccccc2SC)C1 (centres unmarked)	13.1%
O=C(O)CSc1sc(=S)sc1SCC(=O)O	13.7%
S=C(Nc1ccc(Oc2ccc(NC(=S)NC3CCCCC3)cc2)cc1)NC1CCCCC1	17.6%
COC(=O)c1cn(CC(=O)N2CCCCCC2)c2ccccc12	-40.1%

SMILES	hERG current change (%, negative = inhibition) at 10uM
Cc1nc([N+](=O)[O-])c(N2CCN(C)CC2)n1Cc1ccccc1	-10.4%
COc1ccc(S(=O)(=O)NCc2cccnc2)cc1NC(=O)c1ccc(Cl)cc1	-52.2%
Cc1ccc(-c2nc(C#N)c(NCc3ccco3)o2)cc1	-0.709%
COC(=O)c1ccc2nc(C)cc(Nc3ccc(N(C)C)cc3)c2c1.Cl	-67.1%
O=C(CSc1nc(-c2ccccc2)cs1)Nc1nccs1	-8.07%
COc1ccccc1C(C#N)c1cccc(Cl)n1 (centres unmarked)	0.219%
O=C(NCCCN1CCOCC1)c1ccc(CS(=O)(=O)c2ccc(Br)cc2)o1	-6.32%
O=c1oc2ccccc2c(Nc2ccccc2)c1CN1CCCCC1	-57.1%
c1ccc(-c2cn(C[C@H]3CC[C@@H]([C@@H]4CC[C@H](Cn5cc(-c6ccccn6)nn5)O4)O3)nn2)nc1	-6.73%
CCOc1ccccc1/C=N/Nc1nc2c(N)ncnc2n1[C@H]1O[C@@H](CO)[C@H](O)[C@@H]1O	-9.61%
Cl.OCCNc1nc(Nc2ccccc2)nc2ccccc12	-35%
N#Cc1ccsc1NC(=O)CN1CCN(S(=O)(=O)c2cc(Cl)ccc2Cl)CC1	-32%
Brc1ccc(CNc2nc3ccccc3n2CCN2CCCCC2)cc1	-62.7%
Cc1cccc(C)c1NC(=O)N1CCCC1C(=O)Nc1ccc(-n2cnnn2)cc1 (centres unmarked)	-35.8%
CCOc1ccc(/C=C/C(=O)N(C)CC(=O)Nc2cccc(F)c2)cc1OCC	10.6%
O=C(N[C@@H](c1ccccc1)[C@@H]1C[C@H]1C(=O)O)OCc1ccccc1	15.1%
CCCNC(=O)c1onc(CSc2ccc(F)cc2)c1C(=O)NCCC	5.35%
COC(=O)NCC(c1cccnc1)N1CCN(c2ccccc2)CC1 (centres unmarked)	-13.3%
Cc1oc(-c2cccc(Cl)c2)nc1CN1CCCC(C(=O)NC(C)c2ccc3c(c2)OCCO3)C1 (centres unmarked)	-57.5%
CCn1cc(CN2CCC(C(=O)Nc3ccc(Oc4cccnc4)cc3)CC2)cn1	-19%
CC(C)CN(CCCNC(=O)CN1C(=O)COc2ccc(S(=O)(=O)N3CCC(C)CC3)cc21)CC(C)C	-2.94%
Cc1cnc(C(=O)N2CCc3c([nH]c4ccccc34)C2c2ccc(F)cc2)cn1 (centres unmarked)	-39.8%
COc1cccc(CN(C)CC(=O)NCc2ccccc2Cl)c1	-5.14%
